Experiment [1] deals with Human papillomavirus type 1a protein E7 (residues 44-93). Put plainly: small molecules binding HPV E7 44-93 – biochemical, small-molecule microarray, residues 44-93, 635 nm fluorescence, primary screen (AID 1108).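 Note: E7 fragment applied at 1 µg/mL in TBST for 1 h at 4 C; score combines spot fluorescence with its signal to noise ratio.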 Conditions: fluorescence 635 nm, higher = more signal.
Experiment [2] can be described thus: hepatitis C replication reporter changes, two-sided – Huh7 cells, luciferase reporter, HCV replication inhibitor project, primary screen (AID 1109).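 Note: huh7 hepatoma cells harbouring a luciferase neomycin HCV replicon reporter; luciferase luminescence as measure of HCV replicon replication; test concentration not given here.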 To be noted: Huh7 HCV replicon luciferase reporter, 48 h; higher = more signal.
Experiment [3] concerns the target Left-right determination factor 2 (Homo sapiens) (UniProt O00292). Put plainly: small molecules binding LEFTY2 protein – biochemical, small-molecule microarray, 635 nm fluorescence scan, primary screen (AID 1110). Conditions: higher = more signal.
For experiment [4], the target named is Calmodulin-1 (Homo sapiens) (UniProt P0DP23). The experiment can be described thus: small molecules binding calmodulin-1 with EGTA – biochemical, small-molecule microarray, Cy5-labelled CALM1, profiling panel (AID 1111).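 Note: labelled calmodulin applied in Tris saline Tween buffer holding calcium plus EGTA and DTT.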 Conditions: Cy5-CALM1 binding fluorescence, higher = more signal.
Experiment [5] has the same target. Put plainly: small molecules binding Ca-loaded calmodulin-1 – biochemical, small-molecule microarray, Cy5-labelled CALM1, plus calcium, artefact control for SMM control-protein annotation, profiling panel (AID 1112).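 Note: score merges spot fluorescence with signal to noise from triplicate slides.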 Conditions: Cy5-CALM1 binding fluorescence, higher = more signal.
The nature of experiment [6]: probe aWnt5a binding to arrayed compounds – biochemical, biotinylated probe, 635/667 nm fluorescence, primary screen (AID 1113).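 Note: score merges 667 nm fluorescence intensity with signal-to-noise per printed feature.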 To be noted: small-molecule microarray, higher = more signal.
Experiment [7] can be described thus: probe aShh binding to arrayed compounds – biochemical, biotinylated probe, 635/667 nm fluorescence, primary screen (AID 1114).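 Note: probe is biotin-labelled aShh protein from a stem cell growth factor screen; measures binding of labelled protein to compounds printed on the slide; score merges feature fluorescence at 667 nm with signal-to-noise.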 Conditions: small-molecule microarray, higher = more signal.
The nature of experiment [8]: probe aNog binding to arrayed compounds – biochemical, biotinylated probe, 635/667 nm fluorescence, primary screen (AID 1115).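 Note: probe is biotinylated aNog protein used at 0.15 µg/mL for 1 h at 4 C; z-score combines 667 nm fluorescence of each spot with its signal to noise.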 To be noted: small-molecule microarray, higher = more signal.
Experiment [9] deals with Torsin-1A-interacting protein 1 (Homo sapiens) (UniProt Q5JTV8). The experiment can be described thus: compound microarray binding of lysate hLAP1 – cell lysate, small-molecule microarray, COS7 lysate, 635/667 nm fluorescence, primary screen (AID 1116). To be noted: 635 nm fluorescence, higher = more signal.
Experiment [10] addresses Alpha-bungarotoxin (Bungarus multicinctus) (UniProt P60615). Put plainly: compounds binding labelled alpha-BTX control protein – biochemical, small-molecule microarray, Alexa647 label, 635/667 nm fluorescence, artefact control for SMM control protein annotation, profiling panel (AID 1117). To be noted: alpha-BTX-A647 binding fluorescence, higher = more signal.
The target in a further experiment is Albumin (Bos taurus) (UniProt P02769). The experiment can be described thus: compounds binding labelled BSA control protein – biochemical, small-molecule microarray, Alexa647 label, 635/667 nm fluorescence, artefact control for SMM control protein annotation, profiling panel (AID 1118).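 Note: score merges 667 nm emission intensity and signal-to-noise per printed compound spot.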 To be noted: BSA-A647 binding, fluorescence 635 nm, higher = more signal.
Experiment [11] in a line: probe aXIP binding to arrayed compounds – biochemical, NeuroSMM set, 635/667 nm fluorescence, primary screen (AID 1119).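 Note: probe is the protein aXip251-270 applied at 1 µg/mL to compound-printed slides; binding of probe to printed compounds measured as 667 nm fluorescence plus signal to noise.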 Conditions: small-molecule microarray, higher = more signal, called active from +8 up or from −8 down.
Experiment [12] can be described thus: probe aNOTCH3 binding on compound microarray – biochemical, small-molecule microarray, 635/667 nm fluorescence, primary screen (AID 1120).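 Note: probe is a biotin-tagged antibody raised against NOTCH3 rather than NOTCH3 protein; score merges spot fluorescence near 667 nm with spot signal to noise.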 Conditions: higher = more signal.
The nature of experiment [13]: probe aNOTCH2 binding on compound microarray – biochemical, small-molecule microarray, 635/667 nm fluorescence, primary screen (AID 1121).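 Note: score merges feature fluorescence read at 667 nm with its signal to noise.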 To be noted: higher = more signal.
Experiment [14] has as its target Carbonic anhydrase 2 (Homo sapiens) (UniProt P00918). Put plainly: compounds binding carbonic anhydrase 2 – biochemical, small-molecule microarray, Alexa647-labelled CAII, profiling panel (AID 1122). To be noted: CAII-A647 binding fluorescence, higher = more signal.
Experiment [15] can be described thus: COS7 lysate on small-molecule microarray, probe aHis, 635 nm (AID 1123).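 Note: z-score combines 667nm fluorescence intensity with signal-to-noise per printed compound spot.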 Conditions: COS7 cell lysate, fluorescence, higher = more signal.
Experiment [16] can be described thus: probe aLAP1 signal on lysate-treated microarray – cell lysate, small-molecule microarray, COS7 lysate, primary screen (AID 1124).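 Note: lysate comes from COS7 cells expressing LAP1 and is applied at 0.3 µg/mL; score merges spot fluorescence near 667 nm with signal-to-noise over triplicate slides.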 To be noted: probe aLAP1, fluorescence, higher = more signal.
In another experiment the test system is Sam68 (KHDRBS1). The experiment can be described thus: compounds binding KHDRBS1 protein – biochemical, small-molecule microarray, 635 nm fluorescence, primary screen (AID 1125).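 Note: score merges 667 nm channel intensity with signal to noise over triplicate slides.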 Conditions: higher = more signal.
Experiment [17] deals with Chordin-like protein 2 (CHRDL2). Put plainly: compounds binding chordin-like 2 – biochemical, small-molecule microarray, 635 nm fluorescence, primary screen (AID 1126).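 Note: printed compound slides probed with Chrdl2 protein at 4 µg/mL for 1 h at 4 C; score merges 667 nm emission intensity with signal to noise over three replicate slides.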 To be noted: fluorescence 635 nm, higher = more signal.
The target of experiment [18] is Concanavalin-A (Canavalia ensiformis) (UniProt P02866). The experiment can be described thus: compounds binding concanavalin A lectin – biochemical, small-molecule microarray, Alexa647 label, 635 nm, artefact control for SMM control protein annotation, primary screen (AID 1127).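 Note: z combines 667 nm emission intensity with signal-to-noise across three replicate slides.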 To be noted: ConA-A647 binding fluorescence, higher = more signal.

The source made the active and inactive calls.

Sequence of Albumin (Bos taurus) (P02769 whole entry, looked up): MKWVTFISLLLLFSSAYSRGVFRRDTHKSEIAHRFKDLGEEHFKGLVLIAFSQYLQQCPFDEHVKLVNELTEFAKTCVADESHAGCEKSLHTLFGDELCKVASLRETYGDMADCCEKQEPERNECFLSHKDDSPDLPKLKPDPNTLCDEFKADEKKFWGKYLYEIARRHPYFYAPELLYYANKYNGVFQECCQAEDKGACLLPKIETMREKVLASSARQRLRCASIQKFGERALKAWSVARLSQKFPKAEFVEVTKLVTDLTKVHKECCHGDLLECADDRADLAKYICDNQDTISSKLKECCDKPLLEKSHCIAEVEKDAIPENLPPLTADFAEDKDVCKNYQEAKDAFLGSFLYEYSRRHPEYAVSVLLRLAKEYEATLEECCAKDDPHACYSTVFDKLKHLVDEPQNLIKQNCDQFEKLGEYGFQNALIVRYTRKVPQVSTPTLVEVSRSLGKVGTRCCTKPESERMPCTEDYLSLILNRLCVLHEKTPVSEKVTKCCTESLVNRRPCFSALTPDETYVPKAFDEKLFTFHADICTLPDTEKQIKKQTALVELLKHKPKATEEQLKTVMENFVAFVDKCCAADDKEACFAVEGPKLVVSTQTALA
Sequence of Left-right determination factor 2 (Homo sapiens) (O00292 whole entry, looked up): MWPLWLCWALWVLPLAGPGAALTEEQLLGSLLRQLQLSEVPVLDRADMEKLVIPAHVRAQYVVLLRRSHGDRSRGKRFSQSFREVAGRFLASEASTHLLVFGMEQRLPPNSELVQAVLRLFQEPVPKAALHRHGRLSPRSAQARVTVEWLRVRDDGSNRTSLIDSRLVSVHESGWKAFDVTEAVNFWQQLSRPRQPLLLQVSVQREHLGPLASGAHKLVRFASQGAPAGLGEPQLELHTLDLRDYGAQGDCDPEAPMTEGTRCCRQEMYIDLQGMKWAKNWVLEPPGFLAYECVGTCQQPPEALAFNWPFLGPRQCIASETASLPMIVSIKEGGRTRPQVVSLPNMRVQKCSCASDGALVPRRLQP
Sequence of Torsin-1A-interacting protein 1 (Homo sapiens) (Q5JTV8 whole entry, looked up): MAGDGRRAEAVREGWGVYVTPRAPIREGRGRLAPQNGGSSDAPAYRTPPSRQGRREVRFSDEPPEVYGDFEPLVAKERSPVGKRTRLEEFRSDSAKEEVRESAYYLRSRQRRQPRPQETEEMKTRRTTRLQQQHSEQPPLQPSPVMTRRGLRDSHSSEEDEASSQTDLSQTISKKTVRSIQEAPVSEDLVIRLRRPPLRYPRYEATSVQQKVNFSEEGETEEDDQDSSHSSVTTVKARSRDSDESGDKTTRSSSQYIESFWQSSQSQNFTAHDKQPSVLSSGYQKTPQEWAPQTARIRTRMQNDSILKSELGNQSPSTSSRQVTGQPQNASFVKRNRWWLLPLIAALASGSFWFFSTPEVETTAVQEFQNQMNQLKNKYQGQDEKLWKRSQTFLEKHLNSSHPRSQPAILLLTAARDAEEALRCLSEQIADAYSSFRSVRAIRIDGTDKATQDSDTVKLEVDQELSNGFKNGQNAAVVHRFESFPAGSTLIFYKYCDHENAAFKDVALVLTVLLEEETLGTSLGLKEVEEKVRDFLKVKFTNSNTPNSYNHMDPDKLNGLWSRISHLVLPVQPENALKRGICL
Sequence of Alpha-bungarotoxin (Bungarus multicinctus) (P60615 whole entry, looked up): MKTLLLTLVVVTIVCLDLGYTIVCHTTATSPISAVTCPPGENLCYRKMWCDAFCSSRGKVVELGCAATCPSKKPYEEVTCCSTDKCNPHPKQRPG
Sequence of Concanavalin-A (Canavalia ensiformis) (P02866 whole entry, looked up): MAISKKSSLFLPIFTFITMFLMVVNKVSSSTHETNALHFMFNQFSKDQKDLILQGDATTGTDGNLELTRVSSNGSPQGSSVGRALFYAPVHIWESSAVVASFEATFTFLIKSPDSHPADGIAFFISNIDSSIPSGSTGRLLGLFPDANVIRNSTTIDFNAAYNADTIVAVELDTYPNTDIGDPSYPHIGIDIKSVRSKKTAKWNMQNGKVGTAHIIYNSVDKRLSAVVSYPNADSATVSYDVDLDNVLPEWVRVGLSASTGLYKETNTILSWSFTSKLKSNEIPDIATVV

Turning to `COC(=O)C1=CC(CCCO)=CC(C2CC2)N(Cc2sc3ccccc3c2Cl)C=C1C(=O)OC` (stereo not given), the composite z-score came to 1.44 in experiment [1]; 0.101 in experiment [3]; 1.49 in experiment [4]; 0.952 in [5]; 0.168 in experiment [6]; 0.441 in experiment [7]. Also, the composite z-score in [8] is 0.838; in experiment [9], 1.74; in experiment [10], 1.84; in the experiment with Albumin (Bos taurus), 0.932; in [12] it was 0.224; in experiment [13], -0.0209. For the same compound, the composite z-score in experiment [14] is 0.817; in experiment [15] it was 1.55; in experiment [16] it was 1.01; in the experiment with Sam68 (KHDRBS1), 1.3; in experiment [17], -0.236; in [18], 0.949. This compound displayed a z-score in [2] of -2.53. For the same compound, the composite Z-score in experiment [11] was 0.408 (inactive).
Take `CC(=O)C1=CCC(c2ccccc2)N(S(=O)(=O)c2ccc(C)cc2)C1` (stereo not given): the composite z-score in [1] was 1.41; in [3] it was 0.034; in [4], -0.105; in [5] it was -0.163; in experiment [6] it was -0.0758; in [7], 0.156. The composite z-score in [8] is 0.471; in [9], 1.28; in experiment [10], 0.19; with Albumin (Bos taurus), 0.632; in experiment [12] it was 0.101; in [13] it was -0.0439. Further, the composite z-score in [14] turned out to be 0.66; in experiment [15], 2.5; in experiment [16], 0.763; in the experiment on Sam68 (KHDRBS1), 0.579; in experiment [17], 0.725; in experiment [18], 0.789. The compound further yielded a z-score in experiment [2] of -0.975. Also, the composite Z-score in [11] is -0.685 (inactive).
As for `NC(=O)NCC#Cc1ccc2c(c1)[C@]1(C(=O)N2)[C@H](C(=O)N2CCCCCCC2)[C@H]2C(=O)O[C@H](c3ccccc3)[C@H](c3ccccc3)N2[C@@H]1c1ccc(OCCO)cc1`, the composite z-score was determined as 1.18 in [1]; 1.04 in [3]; 1.99 in experiment [4]; 0.897 in [5]; 0.83 in experiment [6]; 2.19 in experiment [7]. The composite z-score in [8] was 2.19; in experiment [9], 1.45; in experiment [10] it was 2.02; with Albumin (Bos taurus), -0.946; in [12], 1.29; in experiment [13] it was 0.683. Further, the composite z-score in experiment [14] was determined as 0.336; in experiment [15] it was 1.6; in experiment [16] it was 0.864; in the experiment with Sam68 (KHDRBS1), 1.32; in experiment [17] it was 1.09; in experiment [18], 0.987. The z-score in experiment [2] was -1.03. The composite Z-score in [11] is -0.397 (inactive).
With `CCCNC(=O)[C@@]1(c2ccc([N+](=O)[O-])cc2)CC(=O)N(CC23CC4CC(CC(C4)C2)C3)[C@@H]1c1ccc(CO)cc1`, the composite z-score in experiment [1] is 0.914; in experiment [3], 0.421; in [4], -0.865; in experiment [5], -0.827; in experiment [6], 0.0004; in experiment [7], -0.569. Further, the composite z-score in [8] was 0.0278; in [9], -0.303; in experiment [10], 1.01; with Albumin (Bos taurus), -0.161; in experiment [12] it was -0.255; in experiment [13] it was -0.168. The composite z-score in experiment [14] is 0.716; in [15], 1.08; in experiment [16] it was 1.88; in the experiment with Sam68 (KHDRBS1), 0.591; in experiment [17], -0.0438; in [18], 0.531. In addition, the z-score in [2] is -2.86. For the same compound, the composite Z-score in experiment [11] was -0.639 (inactive).
`O=C1O[C@@H](c2ccccc2)[C@@H](c2ccccc2)N2[C@@H](c3ccc(OCCO)cc3)[C@]3(C(=O)Nc4ccccc43)[C@@H](C(=O)Nc3nc4ccccc4s3)[C@H]12`: the composite z-score came to 1.44 in experiment [1]; 1.05 in [3]; 1.67 in experiment [4]; 0.241 in [5]; 0.105 in [6]; 0.171 in experiment [7]. Further, the composite z-score is 1.27 in experiment [8]; 1.5 in experiment [9]; 1.78 in [10]; 0.915 with Albumin (Bos taurus); 0.372 in experiment [12]; -0.0028 in [13]. The composite z-score was 0.593 in [14]; 2.45 in experiment [15]; 0.262 in experiment [16]; 1.3 with Sam68 (KHDRBS1); 0.477 in experiment [17]; 1.11 in experiment [18]. The same compound gave a z-score in [2] of -2.66. In experiment [11], the composite Z-score is 0.755 (inactive).
Turning to `O=C1C2C=CC(C(O)c3cccs3)N(Nc3ccccc3F)C2C(=O)N1c1ccccc1` (stereo not given), the composite z-score in experiment [1] was 0.749; in experiment [3], -0.0883; in [4], 0.0073; in experiment [5], -0.65; in experiment [6] it was 0.0633; in [7] it was 0.0723. Also, the composite z-score in experiment [8] was -0.126; in [9], 0.543; in experiment [10] it was 0.825; in the experiment with Albumin (Bos taurus), 0.512; in experiment [12], -0.0728; in [13] it was -0.181. The composite z-score in experiment [14] is 0.419; in [15], 1.55; in [16] it was 0.118; with Sam68 (KHDRBS1) it was 0.794; in experiment [17] it was -0.399; in experiment [18], 0.653. In experiment [2], the z-score stood at 0.124. The composite Z-score in [11] is -0.413 (inactive).
